Experimental data from the supplement of paper PMC11732987, “Enantioselective OTUD7B fragment discovery through chemoproteomics screening and high-throughput optimisation” (Communications Chemistry, 2025).

Legend:
Test in all cases: log2 ratio of Biotin-Ahx-Ub-VS probe labelling (fragment/DMSO); higher = less target engagement (more negative = stronger competition), active = hit call of the paper (q ≤ 0.05, log2 ratio ≤ -1)
Details in all cases: compound concentration: 200 uM; treatment time: 3 h
USP34 = USP34 (UniProt Q70CQ2)
Sequence of USP34 (Q70CQ2 whole entry, the tested form may be a part): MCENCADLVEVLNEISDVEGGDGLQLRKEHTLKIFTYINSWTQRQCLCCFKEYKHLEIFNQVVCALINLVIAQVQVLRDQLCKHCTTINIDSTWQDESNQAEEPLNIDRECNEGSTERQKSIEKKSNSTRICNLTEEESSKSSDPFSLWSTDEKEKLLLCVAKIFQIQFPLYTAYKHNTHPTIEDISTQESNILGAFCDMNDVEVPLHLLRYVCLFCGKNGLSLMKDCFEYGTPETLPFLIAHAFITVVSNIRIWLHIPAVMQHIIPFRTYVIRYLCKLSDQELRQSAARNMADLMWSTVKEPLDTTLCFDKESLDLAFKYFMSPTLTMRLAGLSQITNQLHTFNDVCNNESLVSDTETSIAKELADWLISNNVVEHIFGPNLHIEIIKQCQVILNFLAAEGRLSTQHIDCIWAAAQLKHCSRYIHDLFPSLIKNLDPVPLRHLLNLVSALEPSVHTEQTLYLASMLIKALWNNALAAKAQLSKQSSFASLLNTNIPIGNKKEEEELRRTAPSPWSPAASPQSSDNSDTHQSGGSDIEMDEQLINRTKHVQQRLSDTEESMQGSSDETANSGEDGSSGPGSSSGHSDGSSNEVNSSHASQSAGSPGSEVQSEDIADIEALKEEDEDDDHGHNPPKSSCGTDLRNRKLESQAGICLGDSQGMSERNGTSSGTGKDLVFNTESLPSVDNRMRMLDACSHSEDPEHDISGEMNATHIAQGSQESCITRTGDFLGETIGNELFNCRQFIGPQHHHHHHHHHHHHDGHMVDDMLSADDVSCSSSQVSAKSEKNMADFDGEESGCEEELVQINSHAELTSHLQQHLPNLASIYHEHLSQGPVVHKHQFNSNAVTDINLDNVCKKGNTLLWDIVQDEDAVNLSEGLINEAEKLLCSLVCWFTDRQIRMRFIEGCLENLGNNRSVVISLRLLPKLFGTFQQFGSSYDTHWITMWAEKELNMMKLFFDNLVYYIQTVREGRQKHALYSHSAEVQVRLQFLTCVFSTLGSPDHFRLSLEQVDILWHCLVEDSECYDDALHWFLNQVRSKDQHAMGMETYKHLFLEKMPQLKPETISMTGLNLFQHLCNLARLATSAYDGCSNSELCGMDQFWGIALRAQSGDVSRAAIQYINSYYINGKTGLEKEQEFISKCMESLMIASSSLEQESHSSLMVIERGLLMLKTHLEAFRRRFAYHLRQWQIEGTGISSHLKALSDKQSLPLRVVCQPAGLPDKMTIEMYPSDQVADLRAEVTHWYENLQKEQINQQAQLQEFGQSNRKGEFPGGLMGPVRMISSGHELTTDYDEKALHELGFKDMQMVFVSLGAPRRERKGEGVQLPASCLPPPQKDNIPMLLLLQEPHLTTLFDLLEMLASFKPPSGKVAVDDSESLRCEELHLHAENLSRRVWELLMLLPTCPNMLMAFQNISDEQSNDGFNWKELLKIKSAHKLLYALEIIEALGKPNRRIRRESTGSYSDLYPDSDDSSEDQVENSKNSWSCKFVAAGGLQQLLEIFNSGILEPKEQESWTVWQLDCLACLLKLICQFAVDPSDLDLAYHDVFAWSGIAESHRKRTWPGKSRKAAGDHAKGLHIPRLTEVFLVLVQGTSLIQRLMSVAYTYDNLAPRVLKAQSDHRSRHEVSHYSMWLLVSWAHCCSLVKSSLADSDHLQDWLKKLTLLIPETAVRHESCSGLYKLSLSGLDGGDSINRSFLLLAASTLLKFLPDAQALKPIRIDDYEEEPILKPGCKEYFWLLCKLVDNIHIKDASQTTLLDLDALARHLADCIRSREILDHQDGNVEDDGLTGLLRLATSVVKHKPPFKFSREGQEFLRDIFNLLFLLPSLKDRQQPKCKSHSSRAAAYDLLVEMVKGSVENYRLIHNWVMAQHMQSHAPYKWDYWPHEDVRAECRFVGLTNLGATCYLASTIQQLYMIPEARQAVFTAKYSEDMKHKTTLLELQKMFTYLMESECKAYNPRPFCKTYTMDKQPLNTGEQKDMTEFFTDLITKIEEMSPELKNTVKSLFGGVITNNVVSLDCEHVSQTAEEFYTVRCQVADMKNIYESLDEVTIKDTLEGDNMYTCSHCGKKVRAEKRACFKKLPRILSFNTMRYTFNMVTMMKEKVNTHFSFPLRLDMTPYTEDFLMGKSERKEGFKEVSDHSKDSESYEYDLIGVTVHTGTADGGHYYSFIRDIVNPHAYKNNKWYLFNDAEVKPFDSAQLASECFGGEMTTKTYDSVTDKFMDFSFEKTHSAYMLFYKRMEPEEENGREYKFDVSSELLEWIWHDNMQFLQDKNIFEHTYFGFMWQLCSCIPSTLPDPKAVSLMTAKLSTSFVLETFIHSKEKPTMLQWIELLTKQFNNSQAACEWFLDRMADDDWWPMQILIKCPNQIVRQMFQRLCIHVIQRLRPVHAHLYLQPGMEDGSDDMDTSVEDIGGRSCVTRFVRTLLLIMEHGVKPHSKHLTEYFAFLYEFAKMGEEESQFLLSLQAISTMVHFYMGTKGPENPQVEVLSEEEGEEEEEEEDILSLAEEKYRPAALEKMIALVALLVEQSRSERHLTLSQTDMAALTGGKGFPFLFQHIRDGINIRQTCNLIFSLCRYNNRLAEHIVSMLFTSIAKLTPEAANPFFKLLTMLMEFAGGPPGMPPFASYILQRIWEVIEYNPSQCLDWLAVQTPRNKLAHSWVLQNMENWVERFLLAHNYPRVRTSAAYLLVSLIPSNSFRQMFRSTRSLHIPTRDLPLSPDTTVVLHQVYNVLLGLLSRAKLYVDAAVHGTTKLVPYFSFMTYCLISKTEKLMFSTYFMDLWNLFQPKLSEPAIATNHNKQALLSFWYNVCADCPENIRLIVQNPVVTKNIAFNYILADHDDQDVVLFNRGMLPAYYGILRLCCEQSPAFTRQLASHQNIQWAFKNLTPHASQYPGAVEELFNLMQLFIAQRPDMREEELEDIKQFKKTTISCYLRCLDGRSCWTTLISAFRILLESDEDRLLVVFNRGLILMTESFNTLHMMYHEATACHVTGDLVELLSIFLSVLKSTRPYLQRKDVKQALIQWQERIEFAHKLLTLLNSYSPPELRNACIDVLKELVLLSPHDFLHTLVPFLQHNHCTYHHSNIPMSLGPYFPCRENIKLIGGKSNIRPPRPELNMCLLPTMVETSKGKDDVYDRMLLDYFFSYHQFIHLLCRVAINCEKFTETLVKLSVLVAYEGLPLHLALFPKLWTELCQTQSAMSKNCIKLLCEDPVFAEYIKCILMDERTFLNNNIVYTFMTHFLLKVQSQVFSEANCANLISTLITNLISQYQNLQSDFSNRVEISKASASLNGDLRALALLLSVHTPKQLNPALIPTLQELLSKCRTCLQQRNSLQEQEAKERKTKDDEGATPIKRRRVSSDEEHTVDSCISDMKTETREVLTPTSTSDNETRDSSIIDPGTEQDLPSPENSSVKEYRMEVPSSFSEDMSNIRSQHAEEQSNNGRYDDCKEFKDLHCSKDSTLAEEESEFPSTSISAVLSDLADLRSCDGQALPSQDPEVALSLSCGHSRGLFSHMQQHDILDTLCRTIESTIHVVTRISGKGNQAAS
Summary of the method: (§1)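 Each value is an average log2 ratio of fragment to vehicle, tested by unpaired t-test. The underlying Spectronaut label-free quantities were global-median-normalised, and only proteins with ≥2 unique peptides were included. Triplicate HEK293T lysate samples (495 µg) were exposed to fragment at 200 µM or vehicle for 3 h, then to Biotin-Ahx-Ub-VS at 0.5 µM final for 1 h, before NeutrAvidin enrichment of labelled DUBs, LysC and trypsin digestion, and diaPASEF LC-MS/MS.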

USP36 = target: T1, USP36 (UniProt Q9P275)
T1 sequence (whole entry): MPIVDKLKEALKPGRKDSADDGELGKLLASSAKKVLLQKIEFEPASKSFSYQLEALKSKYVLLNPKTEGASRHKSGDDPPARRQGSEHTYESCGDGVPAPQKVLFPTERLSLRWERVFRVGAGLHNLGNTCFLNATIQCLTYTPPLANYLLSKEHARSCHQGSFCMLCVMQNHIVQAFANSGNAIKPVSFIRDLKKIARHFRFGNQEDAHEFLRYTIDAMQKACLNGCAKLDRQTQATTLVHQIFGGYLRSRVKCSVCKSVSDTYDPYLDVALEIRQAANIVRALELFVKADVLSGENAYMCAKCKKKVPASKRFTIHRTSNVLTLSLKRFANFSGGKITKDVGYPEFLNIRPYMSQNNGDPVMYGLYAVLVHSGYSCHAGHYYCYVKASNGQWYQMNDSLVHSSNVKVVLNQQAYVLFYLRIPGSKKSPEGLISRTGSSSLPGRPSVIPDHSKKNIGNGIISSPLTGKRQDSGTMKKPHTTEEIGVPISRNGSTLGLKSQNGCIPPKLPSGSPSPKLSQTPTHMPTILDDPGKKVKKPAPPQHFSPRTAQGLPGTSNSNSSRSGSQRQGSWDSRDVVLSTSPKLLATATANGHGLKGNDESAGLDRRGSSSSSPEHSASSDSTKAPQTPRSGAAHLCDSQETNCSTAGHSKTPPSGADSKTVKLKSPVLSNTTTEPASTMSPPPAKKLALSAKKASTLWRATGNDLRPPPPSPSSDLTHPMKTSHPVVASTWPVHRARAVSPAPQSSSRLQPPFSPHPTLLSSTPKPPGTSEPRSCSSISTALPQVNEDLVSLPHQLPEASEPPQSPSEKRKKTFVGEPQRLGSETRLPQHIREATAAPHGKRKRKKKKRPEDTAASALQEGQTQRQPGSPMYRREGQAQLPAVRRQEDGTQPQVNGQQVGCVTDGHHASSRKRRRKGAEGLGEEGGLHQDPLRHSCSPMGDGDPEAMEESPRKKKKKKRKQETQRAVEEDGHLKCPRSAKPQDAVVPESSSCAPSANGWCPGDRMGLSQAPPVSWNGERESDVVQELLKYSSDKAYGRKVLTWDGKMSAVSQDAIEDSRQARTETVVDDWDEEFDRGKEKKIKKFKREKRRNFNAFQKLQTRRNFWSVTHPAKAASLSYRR
Summary of the method: as §1

USP38 = target: T2, USP38 (UniProt Q8NB14)
T2 sequence (whole entry): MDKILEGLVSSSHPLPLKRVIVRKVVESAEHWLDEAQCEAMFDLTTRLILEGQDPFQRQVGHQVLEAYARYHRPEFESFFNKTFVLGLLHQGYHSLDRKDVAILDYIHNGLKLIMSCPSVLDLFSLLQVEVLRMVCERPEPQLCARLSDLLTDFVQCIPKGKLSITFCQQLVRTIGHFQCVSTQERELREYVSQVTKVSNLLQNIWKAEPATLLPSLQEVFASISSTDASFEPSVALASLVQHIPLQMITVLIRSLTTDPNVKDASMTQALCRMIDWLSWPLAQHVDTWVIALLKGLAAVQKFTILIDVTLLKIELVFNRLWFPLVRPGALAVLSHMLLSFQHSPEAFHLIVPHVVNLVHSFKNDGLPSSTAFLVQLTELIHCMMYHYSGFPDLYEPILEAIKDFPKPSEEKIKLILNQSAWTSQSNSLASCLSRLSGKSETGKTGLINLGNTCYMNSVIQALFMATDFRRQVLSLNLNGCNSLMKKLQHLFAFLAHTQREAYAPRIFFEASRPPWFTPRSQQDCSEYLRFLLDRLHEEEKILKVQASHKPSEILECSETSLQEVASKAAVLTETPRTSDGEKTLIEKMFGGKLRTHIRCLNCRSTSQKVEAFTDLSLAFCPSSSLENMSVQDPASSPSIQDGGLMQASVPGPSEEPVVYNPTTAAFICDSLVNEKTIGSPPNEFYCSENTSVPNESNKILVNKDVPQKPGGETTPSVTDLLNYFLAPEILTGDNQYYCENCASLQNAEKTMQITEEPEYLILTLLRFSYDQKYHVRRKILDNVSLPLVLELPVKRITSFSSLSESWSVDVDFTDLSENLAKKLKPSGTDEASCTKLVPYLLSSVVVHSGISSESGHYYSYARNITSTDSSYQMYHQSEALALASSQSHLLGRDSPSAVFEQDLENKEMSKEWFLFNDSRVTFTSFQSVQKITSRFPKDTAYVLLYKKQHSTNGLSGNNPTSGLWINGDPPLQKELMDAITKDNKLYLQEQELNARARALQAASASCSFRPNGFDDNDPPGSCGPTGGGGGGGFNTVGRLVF
Summary of the method: as §1

USP39 = target: T3, USP39 (UniProt Q53GS9)
T3 sequence (whole entry): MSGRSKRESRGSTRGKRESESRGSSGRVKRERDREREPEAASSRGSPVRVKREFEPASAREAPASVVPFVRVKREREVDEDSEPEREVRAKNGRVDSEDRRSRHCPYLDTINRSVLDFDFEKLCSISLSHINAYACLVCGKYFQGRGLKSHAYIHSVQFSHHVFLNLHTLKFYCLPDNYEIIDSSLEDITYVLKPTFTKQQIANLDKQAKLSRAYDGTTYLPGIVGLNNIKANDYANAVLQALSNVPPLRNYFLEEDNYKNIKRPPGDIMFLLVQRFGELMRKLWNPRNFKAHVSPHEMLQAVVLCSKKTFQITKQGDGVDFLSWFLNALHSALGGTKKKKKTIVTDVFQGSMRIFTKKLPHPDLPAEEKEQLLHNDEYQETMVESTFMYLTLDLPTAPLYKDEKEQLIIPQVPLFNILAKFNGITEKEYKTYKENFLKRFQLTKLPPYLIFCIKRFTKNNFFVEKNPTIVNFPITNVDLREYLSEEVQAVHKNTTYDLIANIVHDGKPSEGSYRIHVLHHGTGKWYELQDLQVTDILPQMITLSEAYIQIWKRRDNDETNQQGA
Summary of the method: as §1

USP4 = target: T4, USP4 (UniProt Q13107)
T4 sequence (whole entry): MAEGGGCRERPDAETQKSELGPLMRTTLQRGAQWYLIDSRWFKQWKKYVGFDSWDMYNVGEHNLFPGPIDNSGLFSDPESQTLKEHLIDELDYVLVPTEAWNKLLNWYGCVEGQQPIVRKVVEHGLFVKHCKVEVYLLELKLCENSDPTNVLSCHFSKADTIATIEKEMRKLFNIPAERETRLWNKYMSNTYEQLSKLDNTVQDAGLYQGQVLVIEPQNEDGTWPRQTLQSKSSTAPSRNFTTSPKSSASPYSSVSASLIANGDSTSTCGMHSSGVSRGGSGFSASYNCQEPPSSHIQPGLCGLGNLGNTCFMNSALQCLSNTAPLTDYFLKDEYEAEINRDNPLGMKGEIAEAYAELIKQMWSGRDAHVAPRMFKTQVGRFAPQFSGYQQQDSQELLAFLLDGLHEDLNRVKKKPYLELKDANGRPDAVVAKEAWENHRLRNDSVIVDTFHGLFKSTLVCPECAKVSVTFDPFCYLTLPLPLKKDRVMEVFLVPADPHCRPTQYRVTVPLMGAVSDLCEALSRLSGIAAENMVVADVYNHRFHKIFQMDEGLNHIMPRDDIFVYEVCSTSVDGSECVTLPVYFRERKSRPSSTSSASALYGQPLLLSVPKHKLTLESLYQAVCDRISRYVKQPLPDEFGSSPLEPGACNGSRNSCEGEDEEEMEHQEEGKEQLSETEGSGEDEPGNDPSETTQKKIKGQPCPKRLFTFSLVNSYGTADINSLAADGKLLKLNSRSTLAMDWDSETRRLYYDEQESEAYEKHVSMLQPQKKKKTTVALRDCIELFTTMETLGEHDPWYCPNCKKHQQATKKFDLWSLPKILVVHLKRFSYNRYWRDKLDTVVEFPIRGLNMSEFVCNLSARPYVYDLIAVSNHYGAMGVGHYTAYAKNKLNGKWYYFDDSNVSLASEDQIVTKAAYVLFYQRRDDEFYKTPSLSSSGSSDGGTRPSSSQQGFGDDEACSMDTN
Summary of the method: as §1

Measured: log2 ratio of Biotin-Ahx-Ub-VS probe labelling

CC1Cc2ccccc2N1C(=O)CCl (stereo not given)
inactive: USP34 -0.159 | USP36 0.0162 | USP38 -0.00784 | USP39 -0.0124 | USP4 -0.603
